PubChem BioAssay
Potency and affinity values are given separately. Inconclusive results are not listed. Calls of active or inactive are those of the source. Unless noted, no rule for the calls is given here.

What was measured:
[1] = RMG-1 ovarian cancer cell viability loss – cherry-pick, dose response (AID 687029;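 active = signal drop whose fitted half-maximal concentration is at most twice the top valid dose, in every test run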;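 also: cells exposed to compound for 96 hours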)
[2] = IOSE-T80 viability loss, PAX8-independent line – cell-based, cherry-pick, selectivity assay for PAX8 inhibitor project, dose response (AID 687032;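 active = fitted half-maximal concentration for viability loss no higher than twice the top valid dose, in every repeat run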;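 also: cells exposed to compound for 96 h before reading; 0% = neutral control wells and -100% = 2 µM mitoxantrone kill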)
[3] = CMV-driven luciferase expression suppression in HEK293 – cell-based, luminescence, dry powder, counter-screen for Pax8 inhibitor project, dose response (AID 743020;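 active = signal-lowering compounds whose fitted half-maximal concentration is at or below twice the top tested dose in every run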;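 also: HEK293 cells stably expressing the CMV luciferase reporter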)
[4] = general cell-killing toxicity readout – plate reader, dry powder samples, cytotoxicity control for PAX8 inhibitor project, dose response (AID 743021)
[5] = IGROV1 cell killing – plate reader, dry powder samples, PAX8 inhibitor project, dose response (AID 743043);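 also: more negative means fewer viable cells or more cytotoxicity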
[6] = OVCAR-3 cell viability loss – plate reader, dry powder samples, PAX8 inhibitor project, dose response (AID 743044); conditions: max activity: at 35 µM, active compounds read low unless noted
[7] = toxicity toward immortalized ovarian surface epithelium – cell-based, plate reader, dry powder samples, cytotoxicity control for PAX8 inhibitor project, dose response (AID 743045);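 also: 0% = neutral control median and -100% = positive control median; more negative values mean more cell killing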
[8] = A2780 cell killing – plate reader, dry powder samples, cytotoxicity control, dose response (AID 743046);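 also: 0% = neutral control wells and -100% = cytotoxic reference compound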
[9] = OVCAR8 cell viability loss – plate reader, dry powder samples, PAX8 project, dose response (AID 743197)

Measured: max activity

COc1ccc(NC(=O)Nc2ccc3c(c2)C(=O)N([C@H](C)CO)C[C@@H](C)[C@@H](CN(C)C(=O)Cc2ccccc2)OCCCC[C@H](C)O3)cc1
inactive: [1] | [2] | [3] | [4] | [5] | [6] -34.5% | [7]

C[C@@H]1CN([C@@H](C)CO)C(=O)c2cc(NC(=O)Nc3ccc(C(F)(F)F)cc3)ccc2O[C@@H](C)CCCCO[C@H]1CN(C)C(=O)c1ccccc1
inactive: [1] | [2] | [3] | [4] | [5] | [6] 12.6% [at 0.26 µM, active compounds read low] | [7]

CC(C)CC#Cc1ccc2c(c1)O[C@@H](CN(C)S(=O)(=O)c1ccc(F)cc1)[C@H](C)CN([C@@H](C)CO)S2(=O)=O
inactive: [1] | [2] | [3] | [4] | [5] | [6] 21.6% [at 4.2 µM, active compounds read low] | [7] | [8]

C[C@H](CO)N1C[C@H](C)[C@@H](CN(C)Cc2ccc(Cl)c(Cl)c2)OCCCC[C@H](C)Oc2ccc(NS(=O)(=O)c3ccc(Cl)cc3)cc2C1=O
inactive: [1] | [2] | [3] | [4] | [5] | [6] -25.3% | [7]

O=C(C[C@@H]1C[C@@H]2c3cc(NS(=O)(=O)c4ccc(F)cc4)ccc3O[C@@H]2[C@@H](CO)O1)NCc1ccc(-c2ccccc2)cc1
inactive: [1] | [2] | [3] | [4] | [5] | [6] -23.3% [at 16 µM, active compounds read low] | [7]

C[C@H]1CN([C@@H](C)CO)S(=O)(=O)c2ccc(-c3ccc(C#N)cc3)cc2O[C@@H]1CN(C)Cc1cccc(F)c1
inactive: [1] | [2] | [3] | [4] | [5] | [6] -11.6% [at 16 µM, active compounds read low] | [7] | [8]

Cc1ccc(S(=O)(=O)Nc2ccc3c(c2)C(=O)N([C@H](C)CO)C[C@@H](C)[C@H](CN(C)S(=O)(=O)c2ccccc2)OCCCC[C@H](C)O3)cc1
inactive: [1] | [2] | [3] | [4] | [5] | [6] -31.1% | [7]

Cc1ccc(S(=O)(=O)N(C)C[C@@H]2OCCCC[C@H](C)Oc3ccc(NS(=O)(=O)c4cccs4)cc3C(=O)N([C@H](C)CO)C[C@H]2C)cc1
inactive: [1] | [2] | [3] | [4] | [5] | [6] 5.96% | [7] | [8]

C[C@H](CO)N1C[C@H](C)[C@H](CN(C)S(=O)(=O)c2ccccc2)OCCCC[C@H](C)Oc2ccc(NS(=O)(=O)c3ccc(Cl)cc3)cc2C1=O
inactive: [1] | [2] | [3] | [4] | [5] | [6] -18.9% | [7]

C[C@H](CO)N1C[C@H](C)[C@@H](CN(C)Cc2ccc(Cl)c(Cl)c2)OCCCC[C@H](C)Oc2ccc(NS(=O)(=O)c3ccc(F)cc3)cc2C1=O
inactive: [1] | [2] | [3] | [4] | [5] | [6] -28.3% | [7]

COc1ccccc1C#Cc1ccc([C@@H]2[C@@H](C#N)N(C(=O)C3CCCCC3)[C@H]2CO)cc1
inactive: [1] | [2] | [3] | [4] | [5] | [6] 26.7% [at 30 µM, active compounds read low] | [6] | [7] | [8] | [9]

O=C(NC1CC1)c1ccc2c(c1)C1C3CCC(C3)C1C(c1ccccc1)N2 (centres undefined)
inactive: [1] | [2] | [3] | [4]

O=C1C=CC(=C(c2ccc(O)cc2)c2ccc(O)cc2)C=C1
inactive: [1] | [2] | [3] | [4]

CCCC#Cc1ccc2c(c1)O[C@H](CN(C)Cc1ccccc1)[C@@H](C)CN([C@H](C)CO)S2(=O)=O
inactive: [1] | [2] | [3] | [4] | [5] | [6] 7.94% [at 1 µM, active compounds read low] | [7] | [8]

CS(=O)(=O)N1C[C@@H]2N[C@H](C1)[C@@H]2c1ccc(-c2ccccc2)cc1
inactive: [1] | [2] | [3] | [4] | [5] | [6] 15.8% [at 1 µM, active compounds read low] | [7] | [8]

C[C@@H]1CCCCO[C@H](CN(C)Cc2ccc(C(F)(F)F)cc2)[C@@H](C)CN([C@@H](C)CO)C(=O)c2cc(NS(=O)(=O)c3ccc(Cl)cc3)ccc2O1
inactive: [1] | [2] | [3] | [4] | [5] | [6] -151% | [7]

COC(=O)[C@@]12C[C@@H](CC(=O)N3CCN(C(=O)c4ccco4)CC3)C(=O)N(Cc3ccco3)C1=CCC(C)(C)C2
inactive: [1] | [2] | [3] | [4]

O=C(Nc1cccc(F)c1)N1CCCCN2[C@@H](CO)[C@@H](c3ccc(-c4ccncc4)cc3)[C@@H]2C1
inactive: [1] | [2] | [3] | [4] | [5] | [6] 12.6% [at 1 µM, active compounds read low] | [7] | [8]

CC(C)c1ccc(/C=C(\c2nc3ccccc3[nH]2)S(=O)(=O)c2ccccc2)cc1
inactive: [1] | [2] | [3] | [4]

Cc1ccccc1-c1ccc2c(c1)O[C@H](CN(C)C(=O)Nc1ccc(C(F)(F)F)cc1)[C@H](C)CN([C@H](C)CO)S2(=O)=O
inactive: [1] | [2] | [3] | [4] | [5] | [6] -27.3% | [7]

Cc1ccc(S(=O)(=O)Nc2ccc3c(c2)C(=O)N([C@@H](C)CO)C[C@H](C)[C@@H](CN(C)Cc2ccc(Cl)c(Cl)c2)OCCCC[C@@H](C)O3)cc1
inactive: [1] | [2] | [3] | [4] | [5] | [6] -5.1% [at 16 µM, active compounds read low] | [7] | [8]

CN1C(=O)c2cc(NC(=O)c3cccc(Cl)c3)ccc2OC[C@@H]2O[C@H](CC(=O)NC3CCCCC3)CC[C@@H]21
inactive: [1] | [2] | [3] | [4] | [5] | [6] -25.7% | [7]

Cc1ccc(S(=O)(=O)N2CCCCC2)cc1NC(=O)Cc1c[nH]c2ccccc12
inactive: [1] | [2] | [3] | [4]

C[C@@H]1CN([C@H](C)CO)C(=O)c2cc(NS(=O)(=O)c3cccs3)ccc2O[C@@H](C)CCCCO[C@H]1CN(C)Cc1ccc(C(F)(F)F)cc1
inactive: [1] | [2] | [3] | [4] | [5] | [6] -10.6% [at 16 µM, active compounds read low] | [7] | [8]

C[C@@H]1CCCCO[C@@H](CN(C)Cc2ccncc2)[C@H](C)CN([C@H](C)CO)C(=O)c2cc(NC(=O)Nc3ccc(C(F)(F)F)cc3)ccc2O1
inactive: [1] | [2] | [3] | [4] | [5] | [6] 17.2% [at 4.2 µM, active compounds read low] | [7] | [8]

C[C@@H]1CN([C@H](C)CO)C(=O)c2cc(NC(=O)Nc3ccc(F)cc3)ccc2O[C@@H](C)CCCCO[C@H]1CN(C)S(=O)(=O)c1ccc(Cl)cc1
inactive: [1] | [2] | [3] | [4] | [5] | [6] -22.1% [at 16 µM, active compounds read low] | [7]

C[C@@H]1CCCCO[C@@H](CN(C)Cc2ccccc2)[C@@H](C)CN([C@@H](C)CO)C(=O)c2cc(NS(=O)(=O)c3ccc(Cl)cc3)ccc2O1
inactive: [1] | [2] | [3] | [4] | [5] | [6] 29.1% [at 0.26 µM, active compounds read low] | [7]

N#Cc1cccc(-c2ccc3c(c2)[C@@H]2[C@@H](CCN2C(=O)C2CCCCC2)[C@@H](CO)N3)c1
inactive: [1] | [2] | [3] | [4] | [5] | [6] 11.5% [at 16 µM, active compounds read low] | [7] | [8]

COc1ccc2c(c1)C(C)=CC(C)(C)N2S(=O)(=O)c1ccc(Br)cc1
inactive: [1] | [2] | [3] | [4] | [5]

CN1c2ccc(C3=CCCCC3)cc2[C@H]2[C@H](CCN2C(=O)NC2CCCCC2)[C@@H]1CO
inactive: [1] | [2] | [3] | [4] | [5] | [6] 17.4% [at 0.56 µM, active compounds read low] | [7] | [8]

COC(C(=O)C(O)C(C)O)C1Cc2cc3cc(OC4CC(OC5CC(O)C(O)C(C)O5)C(O)C(C)O4)c(C)c(O)c3c(O)c2C(=O)C1OC1CC(OC2CC(OC3CC(O)C(OC)C(C)O3)C(O)C(C)O2)C(O)C(C)O1 (centres undefined)
inactive: [1] | [2] | [3] | [4]

C[C@@H]1CN([C@@H](C)CO)C(=O)c2cc(NC(=O)Nc3ccc(C(F)(F)F)cc3)ccc2O[C@@H](C)CCCCO[C@@H]1CN(C)Cc1ccc2c(c1)OCO2
inactive: [1] | [2] | [3] | [4] | [5] | [6] -5.57% [at 16 µM, active compounds read low] | [7]

COc1ccc2c3c(n(C)c2c1)[C@H](CO)N(C(=O)Nc1ccc(F)cc1)CC31CCN(S(=O)(=O)c2cccc(C)c2)CC1
inactive: [1] | [2] | [3] | [4] | [5] | [6] -14.5% | [7]

COc1ccc(-c2ccc3c(c2)[C@@H]2[C@@H](CCN2C(=O)NC2CCCCC2)[C@@H](CO)N3C)cc1
inactive: [1] | [2] | [3] | [4] | [5] | [6] -44.1% [at 9 µM, active compounds read low] | [7]

O=C(C[C@@H]1CC[C@H]2[C@@H](COC[C@H](O)CN2C(=O)Nc2ccc(Cl)c(Cl)c2)O1)NCc1ccc(Cl)cc1
inactive: [1] | [2] | [3] | [4] | [5] | [6] -36.1% | [7]
